Experimental data published in publication PMC5540273 (PLoS ONE, 2017).

Experiments:
Details in all cases: concentration: 1 μM, replicates: in singlicate; n = 1
TSSK1B = system: TSSK1B
TSSK3 = system: TSSK3
TTK = system: TTK
TXK = system: TXK
[1] = system: TYK2(JH1domain-catalytic)
[2] = system: TYK2(JH2domain-pseudokinase)
TYRO3 = system: TYRO3
ULK1 = system: ULK1
ULK2 = system: ULK2
ULK3 = system: ULK3
VEGFR2 = system: T1, VEGFR2
T1 construct: gene KDR

VPS34 = system: T2, VPS34
T2 construct: gene PIK3C3

VRK2 = system: VRK2
WEE1 = system: WEE1
WEE2 = system: WEE2
WNK1 = system: WNK1
WNK2 = system: WNK2
WNK3 = system: WNK3
WNK4 = system: WNK4
YANK1 = system: T3, YANK1
T3 construct: gene STK32A
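Note: KINOMEscan kinase panel screen.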

| Structure (SMILES) | %Inh (TSSK1B) [%] | %Inh (TSSK3) [%] | %Inh (TTK) [%] | %Inh (TXK) [%] | %Inh [1] [%] | %Inh [2] [%] | %Inh (TYRO3) [%] | %Inh (ULK1) [%] | %Inh (ULK2) [%] | %Inh (ULK3) [%] | %Inh (VEGFR2) [%] | %Inh (VPS34) [%] | %Inh (VRK2) [%] | %Inh (WEE1) [%] | %Inh (WEE2) [%] | %Inh (WNK1) [%] | %Inh (WNK2) [%] | %Inh (WNK3) [%] | %Inh (WNK4) [%] | %Inh (YANK1) [%] |
| --- | --- | --- | --- | --- | --- | --- | --- | --- | --- | --- | --- | --- | --- | --- | --- | --- | --- | --- | --- | --- |
| COc1ccc2cc(-c3nc(-c4ccccc4C(C)C)[nH]c3-c3ccncc3)ccc2c1 [SB-660566] | 54 | 31 | 0 | 35 | 7 | 27 | 0 | 19 | 0 | 14 | 0 | 0 | 0 | 12 | 15 | 10 | 14 | 42 | 0 | 16 |
| Cc1c(Cn2c(C)c(C)n3c(=O)cc(N4CCOCC4)nc23)cccc1C(F)(F)F [GSK2328680] | 11 | 7 | 0 | 20 | 5 | 4 | 0 | 9 | 0 | 14 | 0 | 20 | 0 | 9 | 14 | 0 | 0 | 0 | 0 | 6 |
| COc1ccc(Nc2nccc(N3CCC(NC(=O)c4cc5ccccc5s4)C3)n2)cc1 (centres unmarked) [GSK1379738] | 0 | 19 | 0 | 67 | 9 | 26 | 0 | 5 | 0 | 14 | 0 | 0 | 0 | 10 | 0 | 14 | 11 | 34 | 24 | 0 |
| COc1ccc(Nc2nccc(N3CCC(NC(=O)C(C)c4ccc(Cl)cc4)CC3)n2)cc1 (centres unmarked) [GSK1379812] | 0 | 53 | 0 | 0 | 0 | 0 | 0 | 0 | 0 | 0 | 1 | 0 | 0 | 31 | 0 | 0 | 0 | 47 | 19 | 10 |
| Cc1nccc(-c2c(-c3ccc(F)cc3)ncn2CCCN2CCOCC2)n1.Cl [SB-282975] | 3 | 43 | 0 | 31 | 42 | 28 | 14 | 9 | 26 | 20 | 0 | 0 | 0 | 9 | 16 | 12 | 6 | 2 | 0 | 0 |
| COC(=O)C(Cc1ccccc1)NC(=O)NC1CCN(c2ccnc(Nc3ccc(F)cc3)n2)C1 (centres unmarked) [GSK1379714] | 0 | 21 | 0 | 0 | 33 | 19 | 0 | 0 | 0 | 0 | 7 | 3 | 38 | 0 | 13 | 3 | 46 | 38 | 45 | 0 |
| Fc1ccc(-c2nc[nH]c2-c2ccncc2)cc1 [SB-217360] | 0 | 0 | 0 | 0 | 2 | 22 | 0 | 20 | 27 | 16 | 0 | 26 | 19 | 4 | 0 | 11 | 0 | 9 | 2 | 7 |
